Results filed as inconclusive are left out. Where a call stands in place of a potency, no number is given. The source made the active and inactive calls. The call rests on the fitted dose curve; in most records, active means well fitted curve in the direction sought with a large enough effect in the repeat runs; inconclusive means weak or mixed curves; inactive means no such curve, though single readings can be large; an effect the other way counts as inactive or inconclusive.
target: Cytochrome P450 1A2 (Homo sapiens) (UniProt P05177); experiment: Cytochrome P450 Family 1 Subfamily A Member 2 (CYP1A2) small molecule antagonists: luciferase reporter qHTS assay (AID 1671199); details: P450-Glo CYP1A2 enzyme, luciferin luminescence, 1 h; series mostly up to 115 µM
Sequence (P05177 whole entry, looked up): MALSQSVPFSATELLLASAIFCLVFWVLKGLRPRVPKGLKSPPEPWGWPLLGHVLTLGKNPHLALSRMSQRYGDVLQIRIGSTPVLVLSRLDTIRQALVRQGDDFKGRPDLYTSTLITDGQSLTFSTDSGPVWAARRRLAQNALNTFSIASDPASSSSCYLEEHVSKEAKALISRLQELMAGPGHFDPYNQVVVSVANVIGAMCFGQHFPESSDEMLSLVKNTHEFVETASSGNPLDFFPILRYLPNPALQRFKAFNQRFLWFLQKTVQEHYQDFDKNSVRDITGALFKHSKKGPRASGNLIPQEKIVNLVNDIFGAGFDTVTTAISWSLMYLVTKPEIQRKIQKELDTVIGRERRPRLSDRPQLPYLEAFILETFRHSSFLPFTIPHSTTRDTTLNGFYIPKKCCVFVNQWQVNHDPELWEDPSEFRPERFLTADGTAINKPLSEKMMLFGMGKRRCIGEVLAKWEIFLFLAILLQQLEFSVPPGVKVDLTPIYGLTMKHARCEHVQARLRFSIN
Outline: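 P450-Glo CYP1A2, 1536-well qHTS: enzyme/proluciferin substrate + cpd (DMSO), 10 min RT; NADPH regen, 1 h RT; detection reagent, 20 min; luminescence, RLU.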
Further: nearly all actives have a fitted effect of over 50% in size.
Potency means the concentration at half of the fitted maximal effect.

SMILES	Potency
CCOP(=S)(OCC)Oc1cc(C)nc(N(CC)CC)n1	3.56 µM (active)
Cc1ccc([N+](=O)[O-])[c]2c1[O][Hg]2	3.23 µM (active)
CNC(=O)/C=C(\C)OP(=O)(OC)OC	28.3 µM (active)
N#Cc1ccc(N(CC(N)=O)CC(F)(F)F)cc1C(F)(F)F	39.9 µM (active)
O=C(O)CCCCCCNC1c2ccccc2CCc2ccccc21	inactive
NC(=O)C(Cl)Cl	inactive
Cc1cccc(Cc2cnc[nH]2)c1C	0.911 µM (active)
N#CSCc1ccccc1	80 µM (active)
CCOP(=O)(OCC)Oc1cc(C)nc(C(C)C)n1	35.8 µM (active)
N#CCCl	33.1 µM (active)
C=CC(=C)C	inactive
CCn1cc[n+](C)c1 (tested in a mixture with another compound)	inactive
CC(=O)[O][Pb]([c]1ccccc1)([c]1ccccc1)[c]1ccccc1	39.9 µM (active)
CCCCc1ccccc1	inactive
CCNS(=O)(=O)C(F)(F)C(F)(F)C(F)(F)C(F)(F)C(F)(F)C(F)(F)C(F)(F)C(F)(F)F	inactive
Oc1ccc(Cl)c(Cl)c1	39.3 µM (active)
O=C(Nc1ccc(F)cc1F)c1cccnc1Oc1cccc(C(F)(F)F)c1	7.81 µM (active)
ClC1(Cl)C2(Cl)C3(Cl)C4(Cl)C(Cl)(Cl)C5(Cl)C3(Cl)C1(Cl)C5(Cl)C24Cl (stereo not drawn)	inactive
CC(C)=CCN1CC[C@@]2(C)c3cc(O)ccc3C[C@@H]1[C@@H]2C	inactive
O=S1(=O)OCC2C(CO1)C1(Cl)C(Cl)=C(Cl)C2(Cl)C1(Cl)Cl (stereo not drawn)	31.7 µM (active)
C[C@]12C/C(=C/O)C(=O)C[C@@H]1CC[C@@H]1[C@@H]2CC[C@@]2(C)[C@H]1CC[C@]2(C)O	inactive
[Cl][Hg][c]1ccccc1	28.3 µM (active)
CCCCCON=O	inactive
ClC(Cl)C(Cl)(Cl)Cl	31.1 µM (active)
COC(=O)/C=C(\C)OP(=O)(OC)OC	inactive
CCCCC(CC)COC(=O)c1ccccc1C(=O)OCC(CC)CCCC (stereo not drawn)	33.6 µM (active)
O=C(Cl)c1ccccc1F	inactive
CC1(C)[C@H](/C=C2\CCSC2=O)[C@@H]1C(=O)OCc1coc(Cc2ccccc2)c1	22.4 µM (active)

target: Voltage-gated inwardly rectifying potassium channel KCNH2 (Homo sapiens) (UniProt Q12809); experiment: Human Ether-a-go-go-Related Gene (hERG) channel small molecule antagonists: fluorescence cell-based qHTS assay (AID 1671200); details: hERG-U2OS cells, FluxOR thallium flux fluorescence; series mostly up to 76.8 µM
Sequence (Q12809 whole entry, looked up): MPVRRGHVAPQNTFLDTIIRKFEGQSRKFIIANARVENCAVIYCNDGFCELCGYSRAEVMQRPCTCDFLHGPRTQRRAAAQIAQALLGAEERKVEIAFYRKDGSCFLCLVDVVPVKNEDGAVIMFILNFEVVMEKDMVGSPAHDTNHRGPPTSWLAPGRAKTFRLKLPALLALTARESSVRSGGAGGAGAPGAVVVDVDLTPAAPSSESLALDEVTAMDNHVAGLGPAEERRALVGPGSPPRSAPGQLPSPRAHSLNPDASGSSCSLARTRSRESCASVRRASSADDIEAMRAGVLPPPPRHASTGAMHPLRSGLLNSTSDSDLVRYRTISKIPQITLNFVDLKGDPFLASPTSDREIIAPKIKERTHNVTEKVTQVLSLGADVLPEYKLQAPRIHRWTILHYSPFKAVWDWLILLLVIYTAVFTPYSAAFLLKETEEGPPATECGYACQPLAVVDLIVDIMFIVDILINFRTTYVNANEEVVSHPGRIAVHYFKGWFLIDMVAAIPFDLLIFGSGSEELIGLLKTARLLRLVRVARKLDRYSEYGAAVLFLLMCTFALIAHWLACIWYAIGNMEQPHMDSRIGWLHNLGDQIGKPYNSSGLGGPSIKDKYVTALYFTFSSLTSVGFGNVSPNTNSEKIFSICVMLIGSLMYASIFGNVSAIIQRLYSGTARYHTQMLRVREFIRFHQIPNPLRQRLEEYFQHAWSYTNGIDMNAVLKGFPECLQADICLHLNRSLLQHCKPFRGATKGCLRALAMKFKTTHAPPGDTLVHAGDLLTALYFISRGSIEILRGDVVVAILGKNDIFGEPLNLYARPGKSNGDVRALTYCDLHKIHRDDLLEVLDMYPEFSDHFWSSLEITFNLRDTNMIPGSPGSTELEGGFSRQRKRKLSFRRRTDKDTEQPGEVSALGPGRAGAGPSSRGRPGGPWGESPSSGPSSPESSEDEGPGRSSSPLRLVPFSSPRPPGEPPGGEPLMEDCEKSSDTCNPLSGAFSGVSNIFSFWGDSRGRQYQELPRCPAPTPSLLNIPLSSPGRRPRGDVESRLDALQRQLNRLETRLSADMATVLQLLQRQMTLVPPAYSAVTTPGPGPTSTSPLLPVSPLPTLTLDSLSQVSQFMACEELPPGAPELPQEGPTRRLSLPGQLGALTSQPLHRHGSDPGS
Outline: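 In this thallium-flux screen, overnight-cultured U2OS cells bearing the channel are dye-loaded in darkness for an hour, rested 10 min at room temperature, and then monitored kinetically at 480/540 nm for two minutes post-stimulus.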

SMILES	Potency
CCOP(=S)(OCC)Oc1cc(C)nc(N(CC)CC)n1	inactive
Cc1ccc([N+](=O)[O-])[c]2c1[O][Hg]2	6.01 µM (active)
CC(=O)[O][Sn]([c]1ccccc1)([c]1ccccc1)[c]1ccccc1	1.1 µM (active)
C=C(C)C(=O)[O][Sn]([CH2]CCC)([CH2]CCC)[CH2]CCC	4.9 µM (active)
CNC(=O)/C=C(\C)OP(=O)(OC)OC	inactive
CC(C)C(Nc1ccc(C(F)(F)F)cc1Cl)C(=O)OC(C#N)c1cccc(Oc2ccccc2)c1 (stereo not drawn)	inactive
N#Cc1ccc(N(CC(N)=O)CC(F)(F)F)cc1C(F)(F)F	inactive
O=C(O)CCCCCCNC1c2ccccc2CCc2ccccc21	inactive
C=CC(=O)[O][Sn]([CH2]CCC)([CH2]CCC)[CH2]CCC	6.16 µM (active)
NC(=O)C(Cl)Cl	inactive
Cc1cccc(Cc2cnc[nH]2)c1C	inactive
N#CSCc1ccccc1	inactive
CCOP(=O)(OCC)Oc1cc(C)nc(C(C)C)n1	inactive
OCC(Br)CBr (stereo not drawn)	inactive
C=CC(=C)C	inactive
CCn1cc[n+](C)c1 (tested in a mixture with another compound)	inactive
CCCCc1ccccc1	inactive

SMILES	Potency
CCNS(=O)(=O)C(F)(F)C(F)(F)C(F)(F)C(F)(F)C(F)(F)C(F)(F)C(F)(F)C(F)(F)F	inactive
Oc1ccc(Cl)c(Cl)c1	inactive
O=C(Nc1ccc(F)cc1F)c1cccnc1Oc1cccc(C(F)(F)F)c1	inactive
ClC1(Cl)C2(Cl)C3(Cl)C4(Cl)C(Cl)(Cl)C5(Cl)C3(Cl)C1(Cl)C5(Cl)C24Cl (stereo not drawn)	inactive
CC1CN1 (stereo not drawn)	inactive
CC(C)c1c(CN(C)C(C)Cc2ccccc2)n(C)n(-c2ccccc2)c1=O (stereo not drawn)	inactive
Cc1nn(-c2cc(NS(C)(=O)=O)c(Cl)cc2Cl)c(=O)n1C(F)F	inactive
O=S1(=O)OCC2C(CO1)C1(Cl)C(Cl)=C(Cl)C2(Cl)C1(Cl)Cl (stereo not drawn)	17.4 µM (active)
C[C@]12C/C(=C/O)C(=O)C[C@@H]1CC[C@@H]1[C@@H]2CC[C@@]2(C)[C@H]1CC[C@]2(C)O	inactive
[Cl][Hg][c]1ccccc1	17.4 µM (active)
CCCCCON=O	inactive
ClC(Cl)C(Cl)(Cl)Cl	inactive
COC(=O)/C=C(\C)OP(=O)(OC)OC	inactive
CCCCC(CC)COC(=O)c1ccccc1C(=O)OCC(CC)CCCC (stereo not drawn)	inactive
O=C(Cl)c1ccccc1F	inactive
CC1(C)[C@H](/C=C2\CCSC2=O)[C@@H]1C(=O)OCc1coc(Cc2ccccc2)c1	inactive
CCCN	inactive

target: Cytochrome P450 3A4 (Homo sapiens) (UniProt P08684); experiment: Cytochrome P450 Family 3 Subfamily A Member 4 (CYP3A4) small molecule antagonists: luciferase reporter qHTS assay (AID 1671201); details: P450-Glo CYP3A4 enzyme, luciferin luminescence, 1 h; series mostly up to 115 µM
Sequence (P08684 whole entry, looked up): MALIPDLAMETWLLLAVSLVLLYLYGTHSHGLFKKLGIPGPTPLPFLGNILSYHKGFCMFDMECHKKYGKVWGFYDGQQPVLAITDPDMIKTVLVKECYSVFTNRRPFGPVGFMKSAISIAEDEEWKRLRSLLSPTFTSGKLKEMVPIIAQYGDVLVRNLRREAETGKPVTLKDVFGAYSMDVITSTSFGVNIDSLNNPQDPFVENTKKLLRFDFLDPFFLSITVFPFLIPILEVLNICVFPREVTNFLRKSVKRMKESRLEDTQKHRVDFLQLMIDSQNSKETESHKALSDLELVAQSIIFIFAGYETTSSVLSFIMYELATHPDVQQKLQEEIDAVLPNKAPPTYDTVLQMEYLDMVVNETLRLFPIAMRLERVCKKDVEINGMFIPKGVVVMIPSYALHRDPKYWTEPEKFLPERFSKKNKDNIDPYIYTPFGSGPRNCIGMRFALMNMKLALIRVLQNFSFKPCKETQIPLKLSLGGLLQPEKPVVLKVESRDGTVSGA
Outline: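 CYP3A4 activity was followed with a P450-Glo proluciferin substrate. Test compounds in DMSO were preincubated 10 min; NADPH regeneration then ran 1 h, and light output was read 20 min after detection reagent.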

SMILES	Potency
CC(=O)[O][Sn]([c]1ccccc1)([c]1ccccc1)[c]1ccccc1	12.6 µM (active)
C=C(C)C(=O)[O][Sn]([CH2]CCC)([CH2]CCC)[CH2]CCC	22.4 µM (active)
CNC(=O)/C=C(\C)OP(=O)(OC)OC	inactive
O=C(O)CCCCCCNC1c2ccccc2CCc2ccccc21	inactive
NC(=O)C(Cl)Cl	inactive
CCOP(=O)(OCC)Oc1cc(C)nc(C(C)C)n1	inactive
OCC(Br)CBr (stereo not drawn)	inactive
C=CC(=C)C	inactive
CC(=O)[O][Pb]([c]1ccccc1)([c]1ccccc1)[c]1ccccc1	10 µM (active)
CCCCc1ccccc1	inactive
CCNS(=O)(=O)C(F)(F)C(F)(F)C(F)(F)C(F)(F)C(F)(F)C(F)(F)C(F)(F)C(F)(F)F	inactive
O=C(Nc1ccc(F)cc1F)c1cccnc1Oc1cccc(C(F)(F)F)c1	inactive
CC(C)c1c(CN(C)C(C)Cc2ccccc2)n(C)n(-c2ccccc2)c1=O (stereo not drawn)	1.74 µM (active)
Cc1nn(-c2cc(NS(C)(=O)=O)c(Cl)cc2Cl)c(=O)n1C(F)F	inactive
CCC[CH2][Sn]([CH2]CCC)([CH2]CCC)[CH2]CCC	inactive
O=S1(=O)OCC2C(CO1)C1(Cl)C(Cl)=C(Cl)C2(Cl)C1(Cl)Cl (stereo not drawn)	0.224 µM (active)
[Cl][Hg][c]1ccccc1	8.94 µM (active)
CCCCCON=O	inactive
ClC(Cl)C(Cl)(Cl)Cl	inactive
COC(=O)/C=C(\C)OP(=O)(OC)OC	inactive
CCCN	inactive

Reference: PubChem BioAssay (Tox21)
